Source: PubChem BioAssay (NCATS)
Unmarked numbers belong to inactive results. Results filed as inconclusive are left out. Where a call stands in place of a potency, no number is given. The source made the active and inactive calls. Unless noted, calls follow the shape of the dose curve; as a rule, active = well fitted curve in the direction sought with a large enough effect; inconclusive = small, poorly fitted or top-dose-only effect, or another doubt; inactive = no such curve, though single readings can be large; an effect the other way counts as inactive or inconclusive.

What was measured:
[1] = NS1 protein of Zika virus - qHTS assay to identify small molecule inhibitors in human HEK 293 cells (AID 1347053); also: nearly all actives have a fitted effect of over 55% in size
How it was run: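 In this cell-based screen, HEK 293 cultures received compound for one hour before Zika MR766 at MOI = 0.5. NS1 was quantified 24 hours later by TR-FRET, normalized to virus-free wells and infected wells.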

[2] = target: T1, Tyrosine-protein phosphatase non-receptor type substrate 1 (Homo sapiens) + Leukocyte surface antigen CD47 (Homo sapiens) (UniProt P78324+Q08722); assay: CD47-SIRPalpha protein protein interaction - LANCE assay qHTS validation (AID 1347057; active = well fitted curve in the direction sought with a large enough effect in the signal ratio, with a control signal flat, not every such curve was filed as active; the % refers to the signal ratio)
T1 sequence (P78324 whole entry, looked up, the tested form may be a part): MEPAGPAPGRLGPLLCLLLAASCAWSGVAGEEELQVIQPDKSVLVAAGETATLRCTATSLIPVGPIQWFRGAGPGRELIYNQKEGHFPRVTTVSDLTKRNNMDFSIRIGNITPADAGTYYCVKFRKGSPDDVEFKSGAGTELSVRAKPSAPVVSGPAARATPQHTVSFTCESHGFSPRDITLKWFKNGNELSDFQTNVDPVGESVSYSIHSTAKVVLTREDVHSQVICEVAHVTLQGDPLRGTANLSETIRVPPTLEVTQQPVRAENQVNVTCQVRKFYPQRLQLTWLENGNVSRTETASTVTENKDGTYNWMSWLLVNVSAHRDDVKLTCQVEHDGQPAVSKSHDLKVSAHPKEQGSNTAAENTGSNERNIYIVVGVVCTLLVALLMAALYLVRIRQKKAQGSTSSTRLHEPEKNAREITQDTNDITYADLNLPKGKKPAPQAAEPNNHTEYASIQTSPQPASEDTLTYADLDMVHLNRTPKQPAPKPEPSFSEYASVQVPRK
T1 sequence (Q08722 whole entry, looked up, the tested form may be a part): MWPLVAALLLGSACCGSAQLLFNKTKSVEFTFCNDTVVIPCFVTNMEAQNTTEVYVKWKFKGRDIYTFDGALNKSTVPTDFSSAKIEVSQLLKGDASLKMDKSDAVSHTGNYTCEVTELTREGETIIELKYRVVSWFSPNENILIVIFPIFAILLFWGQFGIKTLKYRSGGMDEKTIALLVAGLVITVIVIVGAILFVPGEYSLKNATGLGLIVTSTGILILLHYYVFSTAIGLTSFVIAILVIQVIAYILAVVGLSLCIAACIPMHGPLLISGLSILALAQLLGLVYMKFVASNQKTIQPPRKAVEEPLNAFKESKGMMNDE
How it was run: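 Inhibition of soluble CD47/SIRPalpha ectodomain association by titrated compounds, measured as 665/615 nm time-resolved FRET ratio after sequential 30 min room-temperature incubations.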

[3] = target: T1, Tyrosine-protein phosphatase non-receptor type substrate 1 (Homo sapiens) + Leukocyte surface antigen CD47 (Homo sapiens); assay: CD47-SIRPalpha protein protein interaction - HTRF assay qHTS validation (AID 1347058; active = well fitted curve in the direction sought with a large enough effect in the signal ratio, not every such curve was filed as active; the % refers to the signal ratio)
How it was run: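 Soluble extracellular domains (6His-CD47, Avi-tag-biotinylated SIRPalpha) in PBS pH 7.4 with 0.05% IGEPAL CA-630. Compounds were preincubated 30 min at RT with CD47 and anti-His-Eu, then SIRPalpha and SAV-XL665 were added. TR-FRET 665/615 ratio.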

[4] = target: T1, Tyrosine-protein phosphatase non-receptor type substrate 1 (Homo sapiens) + Leukocyte surface antigen CD47 (Homo sapiens); assay: CD47-SIRPalpha protein protein interaction - Alpha assay qHTS validation (AID 1347059);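 also: bead proximity luminescence from CD47 binding SIRPalpha after compound preincubation with SIRPalpha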
How it was run: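 AlphaScreen signal between CD47-His (12.5 nM) and biotin-SIRPalpha (25 nM) soluble extracellular domains, bead-captured via Ni-NTA and streptavidin. Compounds, in 7-point titrations, met SIRPalpha 30 min before CD47; PBS pH 7.4 with 0.05% IGEPAL.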

[5] = target: N-terminal Xaa-Pro-Lys N-methyltransferase 1 (Homo sapiens) (UniProt Q9BV86); assay: qHTS Assay for Inhibitors of N-terminal methyltransferase 1 (NTMT1): LOPAC validation of the NTMT1 SAHH-coupled ThioGlo3 Assay (AID 1347143);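 also: SAH from peptide methylation measured as thiol fluorescence via SAHH coupling and ThioGlo3; nearly all actives have a fitted effect of over 70% in size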; also: potency is read from the fitted curve at half-maximal effect
Chain of N-terminal Xaa-Pro-Lys N-methyltransferase 1 (Homo sapiens) (Q9BV86 whole entry, looked up): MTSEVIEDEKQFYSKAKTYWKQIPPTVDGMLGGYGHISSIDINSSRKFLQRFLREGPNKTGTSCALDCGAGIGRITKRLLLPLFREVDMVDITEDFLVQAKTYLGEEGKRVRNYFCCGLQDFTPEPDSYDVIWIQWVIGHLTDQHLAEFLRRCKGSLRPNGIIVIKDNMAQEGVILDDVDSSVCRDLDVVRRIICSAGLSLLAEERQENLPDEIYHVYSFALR
How it was run: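 NTMT1 125nM + cpds (various conc.), 1 min RT; add SAM 100uM/SAHH 10uM/ThioGlo3 15uM (addition mix). SAHH-coupled thiol detection, Ex340/Em450, t0 and 30 min RT; signal normalized to background. LOPAC 1280-cpd pilot.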

[6] = system: Zika virus NS2B-NS3 protease (unlinked); assay: Optimization of GU AMC qHTS for Zika virus inhibitors: Unlinked NS2B-NS3 protease assay (AID 1347151); also: nearly all actives have a fitted effect of over 80% in size; also: potency is read from the fitted curve at half-maximal effect
How it was run: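 Fluorescence gain (340/450 nm) over 15 min at room temperature, ~20% conversion, gave percent inhibition fitted to a 4-parameter Hill equation; enzyme was unlinked NS2B-NS3 (25 nM final), pH 8.0 Tris buffer.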

[7] = target: Lysine-specific demethylase 5B (Homo sapiens) (UniProt Q9UGL1); assay: Optimization screen for KDM5B Histone Demethylases FDH coupled qHTS against the LOPAC library (AID 1347166); conditions: KDM5B demethylation, FDH-coupled NADH fluorescence (FDH is formaldehyde dehydrogenase); at 57.5 µM (top of the series)
Chain of Lysine-specific demethylase 5B (Homo sapiens) (Q9UGL1 whole entry, looked up): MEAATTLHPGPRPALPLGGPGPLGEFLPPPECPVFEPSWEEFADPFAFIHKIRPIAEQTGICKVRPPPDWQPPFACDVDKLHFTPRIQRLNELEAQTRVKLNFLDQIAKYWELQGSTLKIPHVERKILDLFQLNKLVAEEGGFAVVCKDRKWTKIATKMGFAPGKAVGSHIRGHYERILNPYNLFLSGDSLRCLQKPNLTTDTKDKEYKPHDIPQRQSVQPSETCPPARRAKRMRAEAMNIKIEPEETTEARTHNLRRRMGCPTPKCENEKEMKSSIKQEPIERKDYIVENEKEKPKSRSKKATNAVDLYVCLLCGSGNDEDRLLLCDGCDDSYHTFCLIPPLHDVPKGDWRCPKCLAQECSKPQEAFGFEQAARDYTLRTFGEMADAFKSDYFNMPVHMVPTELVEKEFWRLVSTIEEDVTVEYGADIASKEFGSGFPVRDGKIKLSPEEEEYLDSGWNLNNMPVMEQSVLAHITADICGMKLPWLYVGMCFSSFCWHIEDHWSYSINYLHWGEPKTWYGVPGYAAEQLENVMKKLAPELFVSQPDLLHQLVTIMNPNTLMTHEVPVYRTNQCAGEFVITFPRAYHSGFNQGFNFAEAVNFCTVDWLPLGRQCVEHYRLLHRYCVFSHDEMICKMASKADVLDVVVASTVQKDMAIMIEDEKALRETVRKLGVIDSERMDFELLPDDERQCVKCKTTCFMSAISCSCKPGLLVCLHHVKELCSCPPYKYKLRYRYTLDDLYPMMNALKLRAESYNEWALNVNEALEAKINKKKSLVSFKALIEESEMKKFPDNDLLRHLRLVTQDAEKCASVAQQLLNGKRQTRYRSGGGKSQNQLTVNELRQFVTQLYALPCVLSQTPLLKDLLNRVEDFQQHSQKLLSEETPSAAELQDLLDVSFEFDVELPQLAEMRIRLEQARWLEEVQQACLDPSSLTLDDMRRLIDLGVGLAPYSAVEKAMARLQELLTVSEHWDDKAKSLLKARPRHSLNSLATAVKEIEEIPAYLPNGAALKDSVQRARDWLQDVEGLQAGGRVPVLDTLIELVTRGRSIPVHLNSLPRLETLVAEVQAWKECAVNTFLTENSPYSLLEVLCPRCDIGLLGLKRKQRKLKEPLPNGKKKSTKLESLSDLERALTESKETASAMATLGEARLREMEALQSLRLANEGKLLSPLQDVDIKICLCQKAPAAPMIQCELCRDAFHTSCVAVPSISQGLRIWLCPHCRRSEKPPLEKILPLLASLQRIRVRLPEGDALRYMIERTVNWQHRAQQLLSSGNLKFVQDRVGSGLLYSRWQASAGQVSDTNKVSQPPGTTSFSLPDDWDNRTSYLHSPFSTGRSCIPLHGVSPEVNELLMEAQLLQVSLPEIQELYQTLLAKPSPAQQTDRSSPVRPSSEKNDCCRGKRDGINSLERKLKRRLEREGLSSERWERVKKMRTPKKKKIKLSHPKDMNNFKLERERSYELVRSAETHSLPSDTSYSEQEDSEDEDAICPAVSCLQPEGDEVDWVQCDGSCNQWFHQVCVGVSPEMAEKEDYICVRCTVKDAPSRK
How it was run: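 KDM5BDeltaAP (200nM final) in 50mM HEPES pH 7.5, 0.01% Tween-20 was preincubated with compound for 10 min at room temperature. A substrate mix of 12.5uM H3K4Me3, 25uM a-ketoglutarate, ascorbate, Fe2+, NAD+ and formaldehyde dehydrogenase was then added. NADH fluorescence (340/450 nm) was read initially and after 30 min.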

[8] = target: Parathyroid hormone/parathyroid hormone-related peptide receptor (Homo sapiens) (UniProt Q03431); assay: qHTS for PTHR1 Agonists: Optimization Screen against the NCGC LOPAC library (AID 1347079);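 also: GloSensor cAMP luminescence in HEK-293 GP2 cells expressing human PTHR1 with IBMX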
Chain of Parathyroid hormone/parathyroid hormone-related peptide receptor (Homo sapiens) (Q03431 whole entry, looked up): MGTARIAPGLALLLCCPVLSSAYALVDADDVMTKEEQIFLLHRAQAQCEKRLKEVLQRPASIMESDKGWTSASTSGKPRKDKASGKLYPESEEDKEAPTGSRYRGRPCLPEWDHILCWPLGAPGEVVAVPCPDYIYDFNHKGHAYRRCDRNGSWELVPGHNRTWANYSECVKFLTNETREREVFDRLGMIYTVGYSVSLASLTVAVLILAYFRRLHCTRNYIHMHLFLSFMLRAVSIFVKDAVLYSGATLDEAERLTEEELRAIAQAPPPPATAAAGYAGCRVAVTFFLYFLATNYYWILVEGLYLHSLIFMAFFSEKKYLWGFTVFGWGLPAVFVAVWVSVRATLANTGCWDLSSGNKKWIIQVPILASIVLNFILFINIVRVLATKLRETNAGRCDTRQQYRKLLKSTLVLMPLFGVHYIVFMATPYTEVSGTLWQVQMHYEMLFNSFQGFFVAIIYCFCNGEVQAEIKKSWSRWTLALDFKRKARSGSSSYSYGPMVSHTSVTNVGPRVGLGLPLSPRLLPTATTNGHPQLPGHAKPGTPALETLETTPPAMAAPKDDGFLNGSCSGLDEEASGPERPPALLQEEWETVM
How it was run: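 Signal increase flags agonism. GP2 cells, derived from HEK-293, express human PTHR1 and a GloSensor cAMP construct.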

Furin (Homo sapiens) = Furin (Homo sapiens) (UniProt P09958); assay: Furin counterscreen qHTS for Zika virus inhibitors (AID 1347149);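 also: purified recombinant full-length human furin enzyme at 5 nM; fluorescence gain from furin cutting a BOC-RVRR-AMC peptide substrate over 15 min; top concentration of the series differs between compounds; nearly all actives have a fitted effect of over 70% in size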
Chain of Furin (Homo sapiens) (P09958 whole entry, looked up): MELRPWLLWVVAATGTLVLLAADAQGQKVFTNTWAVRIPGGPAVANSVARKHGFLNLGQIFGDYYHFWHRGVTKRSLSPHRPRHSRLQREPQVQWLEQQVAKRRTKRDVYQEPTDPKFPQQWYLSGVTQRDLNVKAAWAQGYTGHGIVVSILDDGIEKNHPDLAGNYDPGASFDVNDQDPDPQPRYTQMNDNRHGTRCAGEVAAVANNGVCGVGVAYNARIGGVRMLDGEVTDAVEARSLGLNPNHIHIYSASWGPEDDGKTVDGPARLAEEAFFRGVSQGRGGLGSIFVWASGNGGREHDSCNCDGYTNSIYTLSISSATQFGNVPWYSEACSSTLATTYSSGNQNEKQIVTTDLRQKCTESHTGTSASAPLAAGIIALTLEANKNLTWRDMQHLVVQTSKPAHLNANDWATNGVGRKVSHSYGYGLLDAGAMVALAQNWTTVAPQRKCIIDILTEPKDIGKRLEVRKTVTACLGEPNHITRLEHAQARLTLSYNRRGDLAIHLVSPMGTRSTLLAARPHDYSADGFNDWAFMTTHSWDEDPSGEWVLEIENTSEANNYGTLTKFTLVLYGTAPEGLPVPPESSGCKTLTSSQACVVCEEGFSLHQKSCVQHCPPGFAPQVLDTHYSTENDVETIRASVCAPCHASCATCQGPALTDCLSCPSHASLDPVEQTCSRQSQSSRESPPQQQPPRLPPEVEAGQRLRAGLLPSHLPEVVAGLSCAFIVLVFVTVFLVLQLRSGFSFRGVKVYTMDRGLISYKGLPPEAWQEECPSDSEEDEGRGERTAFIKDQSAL
How it was run: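 Counterscreen measures cleavage of 2 microM BOC-RVRR-AMC, below its ~15 microM Km, by 5 nM full-length human furin at pH 7.0 after a 15-min compound preincubation. Inhibition derives from the 15-min fluorescence increase at 37C.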

[9] = ZIKV-mCherry secondary qHTS for Zika virus inhibitors (AID 1347158); also: top concentration of the series differs between compounds
How it was run: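 This orthogonal imaging screen measured ZIKV-mCherry infection of Vero cells exposed to compound, MOI 1, 48-72 h. Percent infection came from segmented nuclei scored mCherry-positive above 3 SD of negative controls.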

[10] = system: Zika virus NS2B-NS3 protease (linked); assay: 384 well plate NINDS AMC confirmatory qHTS for Zika virus inhibitors (AID 1347163); also: potency is read from the fitted curve at half-maximal effect; nearly all actives have a fitted effect of over 50% in size
How it was run: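 Enzyme (5, 30 or 60 nM final) first met test compounds for ~15 min. The AMC-tagged peptide Ac-VKTGKR-AMC followed at 30 microM. Fluorescence was then recorded at 25 min and scaled against no-enzyme and no-inhibitor wells.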

[11] = system: Zika virus NS2B-NS3 protease; assay: Primary screen GU AMC qHTS for Zika virus inhibitors (AID 1347154); also: nearly all actives have a fitted effect of over 70% in size
How it was run: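 Fluorogenic AMC-substrate cleavage by noncovalent NS2B-NS3 protease complex (25 nM, pH 8.0 Tris buffer with Tween 20) followed for 15 minutes at room temperature (~20% conversion). Percent inhibition from ex340/em450 signal change, fitted by 4-parameter Hill equation.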

In the case of `NC(Cc1cccc(-c2ccccc2CP(=O)(O)O)c1)C(=O)O` (stereo not given), the Potency [1] is reported as “inactive”, the Potency [2] is reported as “inactive” and the outcome [3] is reported as “inactive”. The Potency [4] was “inactive”, the Potency [5] was “inactive” and the Potency [6] was “inactive”. For the same compound, the activity, negative = inhibition [7] was -9.93%.

In the case of `Cc1nc(N=Nc2cc(S(=O)(=O)O)c3cc([N+](=O)[O-])cc(S(=O)(=O)O)c3c2)c(COP(=O)(O)O)c(C=O)c1O`, the Potency [1] is reported as “inactive”, the Potency [2] is reported as “inactive” and the Potency [4] is reported as “inactive”. For the same compound, the Potency [8] was “inactive”, the Potency [5] was 56.2 µM (active) and the Potency (Furin (Homo sapiens)) was “inactive”. The Potency [6] was 26.7 µM (active), the Potency [9] was “inactive” and the Potency [10] was 31.6 µM (active). For the same compound, the activity, negative = inhibition [7] was -12.7%.

In the case of `CCCCCCN(CCCCCC)C(=O)Cc1c(-c2ccc(F)cc2)[nH]c2ccccc12`, the Potency [1] is reported as “inactive”, the Potency [2] is reported as “inactive” and the outcome [3] is reported as “inactive”. The Potency [4] was “inactive”, the Potency [5] was 79.4 µM (active) and the Potency [6] was 21.2 µM (active). The Potency [11] was “inactive”.

In the case of `Cn1cc(C(=O)OCC2CCN(CCNS(C)(=O)=O)CC2)c2ccccc21`, the Potency [1] is reported as “inactive”, the Potency [2] is reported as “inactive” and the outcome [3] is reported as “inactive”. For the same compound, the Potency [4] was “inactive”, the Potency [5] was “inactive” and the Potency [6] was “inactive”. For the same compound, the Potency [11] was “inactive” and the activity, negative = inhibition [7] was -6.85%.

In the case of `O=C(O)C1CCCNC1` (stereo not given), the Potency [1] is reported as “inactive”, the Potency [2] is reported as “inactive” and the outcome [3] is reported as “inactive”. The Potency [4] was “inactive”, the Potency [5] was “inactive” and the Potency [6] was “inactive”. It also gave an activity, negative = inhibition [7] of -0.313%.

With `O=c1[nH]c2ccccc2c2ccccc12` the Potency [1] was “inactive”, the Potency [2] was “inactive” and the outcome [3] was “inactive”. The Potency [4] was “inactive”, the Potency [6] was 26.7 µM (active) and the Potency [11] was “inactive”.

With `Cc1cc2c(cc1Cl)N(C(=O)Nc1ccnc3ccccc13)CC2` the Potency [1] was “inactive”, the Potency [2] was “inactive” and the outcome [3] was “inactive”. The Potency [4] was “inactive” and the Potency [6] was “inactive”.

With `CC(C)NC[C@H](O)COc1ccc(CC(N)=O)cc1` the Potency [1] was “inactive”, the Potency [2] was “inactive” and the outcome [3] was “inactive”. For the same compound, the Potency [4] was “inactive”, the Potency [5] was “inactive” and the Potency [6] was “inactive”. For the same compound, the Potency [11] was “inactive” and the activity, negative = inhibition [7] was -2.87%.

With `CSC(N)=NCCC[C@H](N)C(=O)O` the Potency [1] was “inactive”, the Potency [2] was “inactive” and the outcome [3] was “inactive”. The Potency [4] was “inactive”, the Potency [5] was “inactive” and the Potency [6] was “inactive”. The activity, negative = inhibition [7] was -3.11%.

In the case of `C=C1C[C@@]23CC[C@H]4[C@@](C)(CCC[C@@]4(C)C(=O)O)[C@@H]2CC[C@]1(O)C3`, the Potency [1] is reported as “inactive”, the Potency [2] is reported as “inactive” and the outcome [3] is reported as “inactive”. The Potency [4] was “inactive”, the Potency [5] was “inactive” and the Potency [6] was “inactive”. The activity, negative = inhibition [7] was -2.05%.

In the case of `CC1=C(C(=O)O)N2C(=O)[C@@H](NC(=O)C(N)C3=CCC=CC3)[C@H]2SC1` (stereo not given in full), the Potency [1] is reported as “inactive”, the Potency [2] is reported as “inactive” and the outcome [3] is reported as “inactive”. The Potency [4] was “inactive”, the Potency [5] was “inactive” and the Potency [6] was “inactive”. The activity, negative = inhibition [7] was -22.8%.

For `NCC(O)c1ccc(O)c(O)c1` (stereo not given), the Potency [1] was “inactive”, the Potency [2] was “inactive” and the outcome [3] was “inactive”. The Potency [4] was “inactive” and the Potency [6] was “inactive”.

For `CN1CCCC1CCOC(C)(c1ccccc1)c1ccc(Cl)cc1` (stereo not given), the Potency [1] was “inactive”, the Potency [2] was “inactive” and the outcome [3] was “inactive”. For the same compound, the Potency [4] was “inactive”, the Potency [6] was “inactive” and the activity, negative = inhibition [7] was -0.721%.
